Assay [1] is described as follows: APR_HepG2_P-H2AX_72hr: Apredica 72-hour HepG2 Assay for H2AX Phosphorylation (AID 2282916).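 Also: phospho-histone H2A.x immunostain intensity per cell marking DNA damage.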 Conditions: imaging, actives raise or lower the signal. In short, it runs like this: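 Following 72 hr treatment with 0.39–200 uM compound, HepG2 cells were formaldehyde-fixed, permeabilized and stained for phospho-H2A.x; signal was measured by high-content imaging and fitted bidirectionally against DMSO controls.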

Assay [2] can be described thus: APR_HepG2_MitoMembPot_72hr: Apredica 72-hour HepG2 Assay for Mitochondrial Membrane Potential (AID 2282917). Conditions: imaging, actives raise or lower the signal. In outline: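 Membrane potential read by MitoTracker Red CMXRos (250 nM, 30 min, pre-fixation) fluorescence imaging of HepG2 after 72 hr exposure. Ten concentrations, 0.39–200 uM, duplicate wells, 0.5% DMSO; fitted in both directions against DMSO baseline.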

Assay [3] can be described thus: APR_HepG2_MitoticArrest_72hr: Apredica 72-hour HepG2 Assay for Mitotic Arrest (AID 2282918). Conditions: high-content imaging, actives raise or lower the signal. In short, it runs like this: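 Read-out is phospho-histone H3 immunofluorescence with Hoechst nuclear segmentation, imaged at 20x. Human HepG2 liver cells received ten concentrations (0.39–200 uM, final DMSO 0.5% v/v) for 72 hr before fixation. Gain or loss of signal was fitted relative to DMSO.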

Assay [4] in a line: APR_HepG2_MicrotubuleCSK_72hr: Apredica 72-hour HepG2 Assay for Microtubule CSK Stabilty (AID 2282919). The following applies: HepG2 microtubule cytoskeleton, high-content imaging, actives raise or lower the signal. In outline:
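Read-out is tubulin fluorescence intensity from high-content imaging of HepG2 cells, with nuclei identified by Hoechst 33342. Treatment lasts 72 h at 0.39–200 uM, and curves are fitted bidirectionally against the DMSO negative control.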

A short description of assay [5]: APR_HepG2_StressKinase_72hr: Apredica 72-hour HepG2 Assay for Stress Kinase (AID 2282921). Conditions: HepG2 stress kinase (phospho-c-Jun) imaging, actives raise or lower the signal. In short, it runs like this:
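Fluorescence intensity of Cy3-tagged anti-phospho-c-Jun antibody, quantified per cell from Hoechst-defined nuclei across six images per well, served as the read-out following 72 h exposure (0.39–200 uM, 0.5% v/v DMSO).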

A short description of assay [6]: APR_HepG2_StressKinase_24hr: Apredica 24-hour HepG2 Assay for Stress Kinase (AID 2282922). The following applies: HepG2 stress kinase (phospho-c-Jun) imaging, actives raise or lower the signal. In short, it runs like this:
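HepG2, 24 hr dosing, 0.39–200 uM in duplicate, 0.5% DMSO; formaldehyde fix (3.7%), 0.5% Triton X-100; anti-phospho-c-Jun + Cy3 secondary, Hoechst counterstain; ArrayScan imaging; bidirectional curve fit vs DMSO baseline.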

A short description of assay [7]: APR_HepG2_p53Act_72hr: Apredica 72-hour HepG2 Assay for p53 Activation (AID 2282923).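 Also: average cellular p53 protein immunofluorescence intensity in HepG2 cells.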 Conditions: high-content imaging, actives raise or lower the signal. In short, it runs like this:
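HepG2 monolayers receive test compounds in duplicate at ten concentrations (0.39 through 200 uM) for 72 hr. They are then formaldehyde-fixed, antibody-labelled for p53, Hoechst-stained and imaged, with activity fitted bidirectionally versus DMSO.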

Assay [8] in a line: APR_HepG2_MitoMass_72hr: Apredica 72-hour HepG2 Assay for Mitochondrial Mass (AID 2282924).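 Also: MitoTracker Red CMXRos stain intensity per cell imaged as mitochondrial mass.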 Conditions: high-content imaging, actives raise or lower the signal. In outline:
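HepG2, 72 hr cmpd, 10 conc 0.39–200 uM in dup, DMSO 0.5% v/v. MitoTracker Red CMXRos 250 nM 30 min pre-fix; formaldehyde 3.7% fix 30 min RT. HCS imaging, gain/loss fit vs DMSO.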

The nature of assay [9]: APR_HepG2_NuclearSize_72hr: Apredica 72-hour HepG2 Assay for Nuclear Size (AID 2282925). The following applies: high-content imaging, actives raise or lower the signal. In outline:
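HepG2; cpd 0.39–200 uM, 10 conc, duplicate; 72 h; DMSO 0.5% v/v; fix 3.7% formaldehyde 30 min RT; Triton permeabilization; Hoechst 2 ug/mL; HCS imaging 20x; nuclear diameter; gain/loss fit vs DMSO.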

Assay [10] can be described thus: ATG_CRE_CIS: Attagene CIS-FACTORIAL HepG2 Assay for human cAMP Responsive Element (CRE) binding protein 3 (AID 2282926). The following applies: HepG2 CRE cis-reporter, Attagene multiplexed mRNA; actives raise or lower the signal. In short, it runs like this: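 Human liver HepG2, transient MRTU transfection, 24 h compound exposure. Total RNA → oligo(dT) RT → PCR → 6-FAM primer extension → HpaI cut → CE. Activity called both directions vs DMSO.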

Assay [11] has as its target CCAAT/enhancer-binding protein beta (Homo sapiens) (UniProt P17676). Kind of assay: ATG_C_EBP_CIS: Attagene CIS-FACTORIAL HepG2 Assay for human CCAAT/Enhancer Binding Protein (C/EBP) beta (AID 2282927). The following applies: HepG2 Attagene cis-factorial transcription factor reporter; actives raise or lower the signal. In outline:
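Endogenous C/EBPb-driven reporter transcripts measured in transfected human HepG2 cells at 24 h via RT-PCR and capillary electrophoresis of labelled fragments. Activity fitted in both directions relative to DMSO baseline.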

The nature of assay [12]: ATG_CMV_CIS: Attagene CIS-FACTORIAL HepG2 Assay for human CMV (Internal Marker) (AID 2282928).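 Also: endpoint acts as a background internal control marker rather than a target.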 Conditions: HepG2 CMV promoter reporter, transcription factor profiling; actives raise or lower the signal. In short, it runs like this:
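Endogenous transcription factor activity read in HepG2 via transfected cis-promoter reporter units. After 24 h dosing, reporter mRNA measured by RT-PCR/capillary electrophoresis; gain or loss of signal fit relative to DMSO.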

Assay [13] is described as follows: ATG_DR4_LXR_CIS: Attagene CIS-FACTORIAL HepG2 Assay for human Liver X Receptor (LXR), DR4 submotif (AID 2282929). Conditions: HepG2 Attagene DR4 cis-reporter, mRNA transcription; actives raise or lower the signal. In short, it runs like this:
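HepG2, transient MRTU transfection, cis-element (DR4) promoter; 24 h compound exposure; total RNA → oligo(dT) RT → PCR → 6-FAM primer extension → HpaI cut → CE. Gain/loss vs DMSO, bidirectional fit.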

Assay [14] has as its target Aryl hydrocarbon receptor (Homo sapiens) (UniProt P35869). Briefly: ATG_Ahr_CIS: Attagene CIS-FACTORIAL HepG2 Assay for human Aryl Hydrocarbon Receptor (Ahr) (AID 2282930). The following applies: HepG2 AhR cis-factorial reporter transcription; actives raise or lower the signal. In short, it runs like this: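 Reporter mRNA levels, quantified by RT-PCR and fluorescent capillary electrophoresis, reflect endogenous AhR transcriptional activity in HepG2 cells carrying transfected cis-promoter reporter constructs. Readout at 24 h post-dose; gain or loss fitted against DMSO baseline.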

Assay [15] can be described thus: ATG_AP_1_CIS: Attagene CIS-FACTORIAL HepG2 Assay for human Activator Protein 1 (AP-1) (AID 2282931). The following applies: HepG2 Attagene cis-factorial AP-1 reporter mRNA; actives raise or lower the signal. In short, it runs like this:
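Transient MRTU transfection of HepG2 → 24 h chemical treatment → RNA isolation, RT-PCR, 6-FAM labelling, HpaI digest → capillary electrophoresis. Fit: bidirectional, DMSO negative control.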

The nature of assay [16]: ATG_AP_2_CIS: Attagene CIS-FACTORIAL HepG2 Assay for human Activator Protein 2 (AP-2) (AID 2282932). The following applies: HepG2 AP-2 cis-reporter, Attagene transcription factor profiling; actives raise or lower the signal. In outline: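 Step one: transient transfection of HepG2 with reporter transcription units. Step two: 24 h chemical exposure. Step three: RNA extraction, RT-PCR, labelled fragment analysis by capillary electrophoresis; DMSO serves as baseline.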

Assay [17] in a line: ATG_BRE_CIS: Attagene CIS-FACTORIAL HepG2 Assay for human Bone Morphogenetic Protein (BMP) Response Element (BRE) (AID 2282933). Conditions: HepG2 BMP response element reporter, Attagene transcription factor profiling; actives raise or lower the signal. In outline: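 Endogenous transcription factor activity at a BMP response element was monitored in transfected HepG2 cells 24 h after dosing. Fluorescent RT-PCR products were resolved by capillary electrophoresis, and activity was fitted in both directions versus DMSO.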

In assay [18] the target is Retinoic acid receptor alpha (Homo sapiens) (UniProt P10276). Kind of assay: ATG_DR5_RAR_CIS: Attagene CIS-FACTORIAL HepG2 Assay for human Retinoic Acid Receptor Alpha (RARE), DR5 submotif (AID 2282934). Conditions: HepG2 Attagene cis-factorial RARE DR5 reporter, mRNA; actives raise or lower the signal. In outline: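 Reporter transcripts from a DR5-regulated unit, measured via RT-PCR plus capillary electrophoresis, reflect endogenous RAR activity in transiently transfected human HepG2 liver cells. Exposure lasted 24 h; gain or loss of signal scored against DMSO.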
Retinoic acid receptor alpha (Homo sapiens), sequence (P10276 whole entry, looked up): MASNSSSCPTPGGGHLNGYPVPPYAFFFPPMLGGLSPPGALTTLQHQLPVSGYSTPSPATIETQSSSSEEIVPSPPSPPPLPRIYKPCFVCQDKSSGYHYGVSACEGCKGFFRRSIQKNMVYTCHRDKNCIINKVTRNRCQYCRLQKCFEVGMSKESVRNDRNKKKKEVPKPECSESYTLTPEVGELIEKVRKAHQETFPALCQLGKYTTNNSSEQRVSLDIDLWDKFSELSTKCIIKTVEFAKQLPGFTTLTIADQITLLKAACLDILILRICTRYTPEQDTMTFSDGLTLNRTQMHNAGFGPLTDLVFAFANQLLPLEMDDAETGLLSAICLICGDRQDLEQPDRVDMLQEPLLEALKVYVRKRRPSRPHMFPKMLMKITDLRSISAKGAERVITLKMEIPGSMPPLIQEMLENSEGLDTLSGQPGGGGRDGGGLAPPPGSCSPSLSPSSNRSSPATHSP

For assay [19], the target named is Transcription factor E2F1 (Homo sapiens) (UniProt Q01094). Kind of assay: ATG_E2F_CIS: Attagene CIS-FACTORIAL HepG2 Assay for human E2F Transcription Factor 1 (AID 2282935). The following applies: HepG2 Attagene cis-reporter, E2F reporter RNA transcripts; actives raise or lower the signal. In outline:
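Total RNA from 24 h-treated, reporter-transfected HepG2 cells undergoes DNase I treatment, oligo(dT) reverse transcription, PCR and 6-FAM primer extension before capillary electrophoresis.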

Where “and” joins values, the source holds several entries; their conditions need not be identical. Equal values may be shown once. Some structures have more than one record in an assay (separate samples or runs), and their calls can disagree. Calls of active or inactive are those of the source. The calls were made as follows: active = hit-call score of the fitted dose curve at least 0.9, where 1 is the maximum; inactive = score below 0.9.

Aryl hydrocarbon receptor (Homo sapiens), sequence (P35869 whole entry, looked up): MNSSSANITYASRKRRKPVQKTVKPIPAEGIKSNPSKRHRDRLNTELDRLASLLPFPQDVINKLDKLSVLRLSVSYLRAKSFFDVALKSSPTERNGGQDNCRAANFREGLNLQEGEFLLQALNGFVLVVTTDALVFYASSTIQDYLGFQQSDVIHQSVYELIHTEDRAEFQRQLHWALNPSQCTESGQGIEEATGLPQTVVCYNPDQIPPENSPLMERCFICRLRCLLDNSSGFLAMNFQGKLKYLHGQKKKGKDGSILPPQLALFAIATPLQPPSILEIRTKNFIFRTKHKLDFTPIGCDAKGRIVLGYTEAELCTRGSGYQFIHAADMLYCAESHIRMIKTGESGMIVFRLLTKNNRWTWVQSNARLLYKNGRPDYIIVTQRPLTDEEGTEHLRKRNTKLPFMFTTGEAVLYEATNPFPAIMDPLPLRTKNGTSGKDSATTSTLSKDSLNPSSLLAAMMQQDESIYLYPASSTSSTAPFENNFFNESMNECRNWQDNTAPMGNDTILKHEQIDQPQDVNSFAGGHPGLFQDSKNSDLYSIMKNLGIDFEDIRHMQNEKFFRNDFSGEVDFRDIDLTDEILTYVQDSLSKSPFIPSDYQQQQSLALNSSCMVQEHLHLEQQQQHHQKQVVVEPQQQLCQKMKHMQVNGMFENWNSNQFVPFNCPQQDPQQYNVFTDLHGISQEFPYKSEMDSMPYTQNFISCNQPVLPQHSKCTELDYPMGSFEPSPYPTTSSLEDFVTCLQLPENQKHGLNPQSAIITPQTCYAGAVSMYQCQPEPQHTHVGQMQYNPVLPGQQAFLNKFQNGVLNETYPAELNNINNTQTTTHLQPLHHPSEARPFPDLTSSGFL
CCAAT/enhancer-binding protein beta (Homo sapiens), sequence (P17676 whole entry, looked up, the tested form may be a part): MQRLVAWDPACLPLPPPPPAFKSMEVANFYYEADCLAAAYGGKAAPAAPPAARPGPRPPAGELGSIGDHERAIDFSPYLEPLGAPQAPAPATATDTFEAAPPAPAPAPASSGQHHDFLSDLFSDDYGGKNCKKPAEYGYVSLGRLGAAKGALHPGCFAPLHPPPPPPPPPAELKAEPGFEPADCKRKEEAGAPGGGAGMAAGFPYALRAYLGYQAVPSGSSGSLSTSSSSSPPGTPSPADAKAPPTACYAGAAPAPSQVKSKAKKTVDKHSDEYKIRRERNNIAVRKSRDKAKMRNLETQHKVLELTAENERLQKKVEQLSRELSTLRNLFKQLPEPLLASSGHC
Transcription factor E2F1 (Homo sapiens), sequence (Q01094 whole entry, looked up): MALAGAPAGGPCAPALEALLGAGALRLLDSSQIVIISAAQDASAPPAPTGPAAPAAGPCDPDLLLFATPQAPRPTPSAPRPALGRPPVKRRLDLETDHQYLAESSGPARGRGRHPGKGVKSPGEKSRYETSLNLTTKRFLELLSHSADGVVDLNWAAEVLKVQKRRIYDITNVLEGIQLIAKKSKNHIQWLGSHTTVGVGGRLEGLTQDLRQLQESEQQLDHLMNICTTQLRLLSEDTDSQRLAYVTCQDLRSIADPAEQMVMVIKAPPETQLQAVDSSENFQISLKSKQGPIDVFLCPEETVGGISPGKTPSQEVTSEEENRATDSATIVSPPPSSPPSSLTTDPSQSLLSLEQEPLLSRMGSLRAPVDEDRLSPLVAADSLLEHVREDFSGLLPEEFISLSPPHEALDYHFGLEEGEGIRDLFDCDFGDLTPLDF

A word on the AC50: it is the midpoint of the concentration-response curve, whichever way the signal moves. In the case of `O=S(=O)(O)C(F)(F)C(F)(F)C(F)(F)C(F)(F)F`, the outcome in [1], in [2], in [3], in assay [4], in assay [5] and in assay [6] was inactive. The compound was called inactive in assay [7], in assay [8], in [9], in assay [10], in assay [11] and in assay [12]. The outcome in assay [13], in [14], in assay [15], in assay [16], in assay [17] and in assay [18] was inactive. The compound was called inactive in assay [19]. Also, the AC50 in [14] is 110 µM (active).
In the case of `CN(C)CCO`, the result in assay [1], in [2], in assay [3], in assay [4], in assay [5] and in assay [6] was inactive. For the same compound, the compound was called inactive in assay [7], in [8], in assay [9], in assay [10], in assay [11] and in assay [12]. Besides, the result in assay [13], in assay [14], in assay [15], in assay [16], in assay [18] and in assay [19] was inactive.
`COc1ccc(O)c(C(C)(C)C)c1`: the result in assay [1], in assay [2], in assay [3], in [4], in assay [5] and in [6] was inactive. For the same compound, the compound was classed as inactive in assay [7], in [8], in [9], in assay [13], in assay [14] and in [16]. Moreover, the outcome in assay [17], in assay [18] and in assay [19] was inactive. In addition, the concentration at half-maximal activity (AC50) in assay [10] is 100 µM (active); in assay [11], 100 µM (active); in assay [12] it was 83.1 µM (active); in [15], 55.5 µM (active).
Turning to `C1CC2OC2CC1C1CO1` (configuration not stated), the compound was called inactive in assay [1], in assay [2], in [3], in [4], in assay [5] and in [6]. The call in assay [7], in [8], in [9], in assay [10], in assay [11] and in [12] was inactive. The outcome in assay [13], in assay [15], in assay [16], in assay [18] and in [19] was inactive. In assay [14], the half-maximal activity concentration (AC50) was 81.5 µM (active).
As for `Cc1ccc(O)c(C)c1`, the compound was classed as inactive in [1], in assay [2], in assay [3], in assay [4], in assay [5] and in [6]. The outcome in assay [7], in assay [8], in assay [9], in assay [10], in assay [11] and in [12] was inactive. In addition, the compound was classed as inactive in [13], in assay [14], in [15], in assay [16], in assay [17] and in assay [18]. The outcome in assay [19] was inactive.
Consider `CCC(C)(c1ccc(O)cc1)c1ccc(O)cc1`, for which the result in [1], in [6], in assay [7], in [9], in assay [10] and in assay [11] was inactive. The compound was called inactive in assay [12], in assay [14], in assay [15], in assay [16], in [17] and in [19]. For the same compound, the AC50 in [5] was 34.3 µM (active); in assay [10], 53.2 µM (active); in assay [12], 56.5 µM (active) and 56.1 µM (active) and 23.2 µM (active); in assay [13], 47.5 µM (active) [middle of 4 runs]; in assay [14] it was 58.9 µM (active); in assay [15] it was 59.3 µM (active) and 33.4 µM (active) and 15.6 µM (active).

The record behind these values is PubChem BioAssay (EPA / NIEHS).
